Experimental data published in PubChem BioAssay (NCATS).
“And” between values parts separate entries of the source, which are not always exact repeats. Equal entries are not always repeated. A number with no mark means an inactive call. Records with an inconclusive call do not appear. The source made the active and inactive calls. Unless noted, calls follow the shape of the dose curve; as a rule, active = well fitted inhibition curve with a large enough effect; inconclusive = small, poorly fitted or top-dose-only effect; inactive = flat fitted curve, though single readings scatter.

Tests used:
[1] = system: astro; assay: Drug repurposing screens with cells derived from glioblastoma tumor samples (AID 1345199); conditions: viability, ATP luminescence, 48 h; series mostly up to 45.9 µM; also: nearly all actives have a fitted effect of over 40% in size; also: potency is read from the fitted curve at half-maximal effect; as to activity, negative = cell killing: % is scaled to controls: 0 for no effect and ±100 for the full control effect
Procedure, shortened: (§1)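 Primary testing used CD133+ neurospheres from four GBM patients, seven concentrations, 48 h exposure and ATP-based viability; confirmation added three slower-growing patient lines.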

[2] = as above; conditions: GBM patient neurospheres viability, ATP luminescence, 48 h; for Potency: tumour line A
Procedure, shortened: as §1

[3] = target: Nuclear receptor subfamily 1 group I member 2 (Rattus norvegicus) (UniProt Q9R1A7); assay: qHTS assay for small molecule activators of the rat pregnane X receptor (rPXR) signaling pathway (AID 651751; call rule not given here; also: 0% is about no effect); conditions: rPXR reporter cells, luciferase (One-Glo), 24 h
Sequence of Nuclear receptor subfamily 1 group I member 2 (Rattus norvegicus) (Q9R1A7 whole entry, looked up): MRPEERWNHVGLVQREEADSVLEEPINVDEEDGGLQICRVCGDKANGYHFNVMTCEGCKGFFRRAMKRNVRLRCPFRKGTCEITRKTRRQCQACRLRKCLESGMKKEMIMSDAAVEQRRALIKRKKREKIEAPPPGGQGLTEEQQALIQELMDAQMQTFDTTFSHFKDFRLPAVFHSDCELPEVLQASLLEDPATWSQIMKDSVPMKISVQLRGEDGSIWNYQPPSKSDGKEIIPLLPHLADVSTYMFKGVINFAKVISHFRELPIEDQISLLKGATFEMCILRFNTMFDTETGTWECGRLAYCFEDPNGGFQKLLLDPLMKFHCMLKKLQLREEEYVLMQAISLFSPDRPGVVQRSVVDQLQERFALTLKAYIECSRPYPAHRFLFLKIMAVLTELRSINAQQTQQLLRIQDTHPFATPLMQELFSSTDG

[4] = qHTS assay for small molecule activators of the human pregnane X receptor (PXR) signaling pathway (AID 720659; call rule not given here; also: 0% is about no effect)
[5] = at 45.9 µM (top of the series), tumour line B
[6] = at 21.2 µM (top of the series), tumour line D

For `CCCCCCCCCc1ccc(OCCOCCO)cc1`, the Potency [1] was 12.6 µM (active).
In the case of `CC(=O)Nc1ccc(NC(=S)NC(=O)c2ccc(C(C)(C)C)cc2)cc1`, the Potency [1] is reported as 3.98 µM (active).
For `CNC(C)CCC=C(C)C` (configuration not stated), the activity, negative = cell killing [2, 5] was -23.7%, the Potency [2] was 11.2 µM (active) and the Potency [1] was “inactive”.
In the case of `CN=C1C=CC(=C(c2ccc(N(C)C)cc2)c2ccc(N(C)C)cc2)C=C1`, the Potency [1] is reported as 11.2 µM (active).
With `C=C1C(CCl)(CCl)C2(Cl)C(Cl)C(Cl)C1(Cl)C2(Cl)Cl` (configuration not stated) the Potency [1] was “inactive”.
With `O=c1n(CC2CO2)c(=O)n(CC2CO2)c(=O)n1CC1CO1` (configuration not stated) the max response [3] was -7.41% and -4.4% and the outcome [4] was “inactive”.
For `OCCN1CCN(CC/C=C2/c3ccccc3Sc3ccc(Cl)cc32)CC1`, the activity, negative = cell killing ([2]; at 21.2 µM (top of the series), tumour line B) was -19.4%, the activity, negative = cell killing [2, 6] was -24.9% and the Potency [1] was “inactive”.
With `O=C(CCCN1CCN2CCCC2C1)c1ccc(F)cc1` (configuration not stated) the Potency [1] was “inactive”.
With `C=C1CC[C@H](O)CC1=C/C=C1\CCC[C@]2(C)[C@@H]([C@H](C)CCCC(C)(C)O)CC[C@@H]12` the Potency [1] was 20 µM (active).
In the case of `CCCCCCCCCCCCCCCCOCCOCCOCCOCCOCCOCCOCCOCCOCCOCCOCCOCCOCCOCCOCCOCCOCCOCCOCCOCCO`, the Potency [1] is reported as 3.16 µM (active).
For `COc1ccc2nc(NC(=O)Nc3ccccc3)sc2c1`, the Potency [1] was 7.94 µM (active).
In the case of `C=C[C@]1(C)C[C@@H](OC(=O)CSCCN(CC)CC)[C@]2(C)[C@H](C)CC[C@]3(CCC(=O)[C@H]32)[C@@H](C)[C@@H]1O`, the activity, negative = cell killing [2, 5] is reported as -23.5%, the Potency [2] is reported as 7.94 µM (active) and the Potency [1] is reported as “inactive”.
With `C=C1c2c(Cl)ccc(O)c2C(O)=C2C(=O)[C@]3(O)C(O)=C(C(N)=O)C(=O)[C@@H](N(C)C)[C@@H]3[C@@H](O)[C@H]12` the activity, negative = cell killing ([2]; at 20 µM (top of the series), tumour line C) was 3.1%, the activity, negative = cell killing [2, 6] was -28.3% and the Potency [1] was “inactive”.
